PubChem BioAssay (NCATS)
Results filed as inconclusive are left out. Entries that show only a call come without a potency. The source made the active and inactive calls. The call rests on the fitted dose curve; in most records, active means well fitted inhibition curve with a large enough effect; inconclusive means small, poorly fitted or top-dose-only effect; inactive means flat fitted curve, though single readings scatter.

System: AA1029
Experiment: qHTS profiling for inhibitors of Plasmodium falciparum proliferation (AID 504749); further: nearly all actives have a fitted effect of over 60% in size
Details: P. falciparum in erythrocytes, SYBR Green DNA, 72 h; series mostly up to 28.7 µM
Method in brief: (§1)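 SYBR Green fluorescence of parasite DNA, read after lysis and overnight dark incubation, measured growth over 72 h in erythrocyte culture at 0.3% parasitemia and 2.5% hematocrit. Data normalised to DMSO and 0.29 uM artemisinin, with plate-drift correction.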

SMILES | Potency
O=C(O)c1cc(O)c2c(c1)[C@H]([C@H]1c3cc(C(=O)O)cc(O)c3C(=O)c3c(O[C@@H]4OC(CO)C(O)C(O)C4O)cccc31)c1cccc(O[C@@H]3OC(CO)C(O)C(O)C3O)c1C2=O (stereo partly drawn) | inactive
CC(C)CN(C[C@@H](OP(=O)(O)O)[C@H](Cc1ccccc1)NC(=O)O[C@@H]1CCOC1)S(=O)(=O)c1ccc(N)cc1 | inactive
CCC(C)n1ncn(-c2ccc(N3CCN(c4ccc(OCC5COC(Cn6cncn6)(c6ccc(Cl)cc6Cl)O5)cc4)CC3)cc2)c1=O (stereo not drawn) | inactive
CC(C)CN(C[C@@H](O)[C@H](Cc1ccccc1)NC(=O)O[C@H]1CCOC1)S(=O)(=O)c1ccc(N)cc1 | inactive

System: AS120
Experiment: as above
Details: P. falciparum in erythrocytes, SYBR Green DNA, 72 h; series mostly up to 28.7 µM
Method in brief: as §1

SMILES | Potency
O=C(O)c1cc(O)c2c(c1)[C@H]([C@H]1c3cc(C(=O)O)cc(O)c3C(=O)c3c(O[C@@H]4OC(CO)C(O)C(O)C4O)cccc31)c1cccc(O[C@@H]3OC(CO)C(O)C(O)C3O)c1C2=O (stereo partly drawn) | inactive
CC(C)CN(C[C@@H](OP(=O)(O)O)[C@H](Cc1ccccc1)NC(=O)O[C@@H]1CCOC1)S(=O)(=O)c1ccc(N)cc1 | inactive
CCC(C)n1ncn(-c2ccc(N3CCN(c4ccc(OCC5COC(Cn6cncn6)(c6ccc(Cl)cc6Cl)O5)cc4)CC3)cc2)c1=O (stereo not drawn) | inactive
CC(C)CN(C[C@@H](O)[C@H](Cc1ccccc1)NC(=O)O[C@H]1CCOC1)S(=O)(=O)c1ccc(N)cc1 | inactive

System: ATS189
Experiment: as above
Details: P. falciparum in erythrocytes, SYBR Green DNA, 72 h; series mostly up to 28.7 µM
Method in brief: as §1

SMILES | Potency
O=C(O)c1cc(O)c2c(c1)[C@H]([C@H]1c3cc(C(=O)O)cc(O)c3C(=O)c3c(O[C@@H]4OC(CO)C(O)C(O)C4O)cccc31)c1cccc(O[C@@H]3OC(CO)C(O)C(O)C3O)c1C2=O (stereo partly drawn) | inactive
CC(C)CN(C[C@@H](OP(=O)(O)O)[C@H](Cc1ccccc1)NC(=O)O[C@@H]1CCOC1)S(=O)(=O)c1ccc(N)cc1 | inactive
CCC(C)n1ncn(-c2ccc(N3CCN(c4ccc(OCC5COC(Cn6cncn6)(c6ccc(Cl)cc6Cl)O5)cc4)CC3)cc2)c1=O (stereo not drawn) | inactive
CC(C)CN(C[C@@H](O)[C@H](Cc1ccccc1)NC(=O)O[C@H]1CCOC1)S(=O)(=O)c1ccc(N)cc1 | inactive

System: ATS95
Experiment: as above
Details: P. falciparum in erythrocytes, SYBR Green DNA, 72 h; series mostly up to 28.7 µM
Method in brief: as §1

SMILES | Potency
O=C(O)c1cc(O)c2c(c1)[C@H]([C@H]1c3cc(C(=O)O)cc(O)c3C(=O)c3c(O[C@@H]4OC(CO)C(O)C(O)C4O)cccc31)c1cccc(O[C@@H]3OC(CO)C(O)C(O)C3O)c1C2=O (stereo partly drawn) | inactive
CC(C)CN(C[C@@H](OP(=O)(O)O)[C@H](Cc1ccccc1)NC(=O)O[C@@H]1CCOC1)S(=O)(=O)c1ccc(N)cc1 | inactive
CCC(C)n1ncn(-c2ccc(N3CCN(c4ccc(OCC5COC(Cn6cncn6)(c6ccc(Cl)cc6Cl)O5)cc4)CC3)cc2)c1=O (stereo not drawn) | inactive
CC(C)CN(C[C@@H](O)[C@H](Cc1ccccc1)NC(=O)O[C@H]1CCOC1)S(=O)(=O)c1ccc(N)cc1 | inactive

System: C2A
Experiment: as above
Details: P. falciparum in erythrocytes, SYBR Green DNA, 72 h; series mostly up to 28.7 µM
Method in brief: as §1

SMILES | Potency
O=C(O)c1cc(O)c2c(c1)[C@H]([C@H]1c3cc(C(=O)O)cc(O)c3C(=O)c3c(O[C@@H]4OC(CO)C(O)C(O)C4O)cccc31)c1cccc(O[C@@H]3OC(CO)C(O)C(O)C3O)c1C2=O (stereo partly drawn) | inactive
CC(C)CN(C[C@@H](OP(=O)(O)O)[C@H](Cc1ccccc1)NC(=O)O[C@@H]1CCOC1)S(=O)(=O)c1ccc(N)cc1 | inactive
CCC(C)n1ncn(-c2ccc(N3CCN(c4ccc(OCC5COC(Cn6cncn6)(c6ccc(Cl)cc6Cl)O5)cc4)CC3)cc2)c1=O (stereo not drawn) | inactive
CC(C)CN(C[C@@H](O)[C@H](Cc1ccccc1)NC(=O)O[C@H]1CCOC1)S(=O)(=O)c1ccc(N)cc1 | inactive

System: CP185
Experiment: as above
Details: P. falciparum in erythrocytes, SYBR Green DNA, 72 h; series mostly up to 28.7 µM
Method in brief: as §1

SMILES | Potency
O=C(O)c1cc(O)c2c(c1)[C@H]([C@H]1c3cc(C(=O)O)cc(O)c3C(=O)c3c(O[C@@H]4OC(CO)C(O)C(O)C4O)cccc31)c1cccc(O[C@@H]3OC(CO)C(O)C(O)C3O)c1C2=O (stereo partly drawn) | inactive
CC(C)CN(C[C@@H](OP(=O)(O)O)[C@H](Cc1ccccc1)NC(=O)O[C@@H]1CCOC1)S(=O)(=O)c1ccc(N)cc1 | inactive
CCC(C)n1ncn(-c2ccc(N3CCN(c4ccc(OCC5COC(Cn6cncn6)(c6ccc(Cl)cc6Cl)O5)cc4)CC3)cc2)c1=O (stereo not drawn) | inactive
CC(C)CN(C[C@@H](O)[C@H](Cc1ccccc1)NC(=O)O[C@H]1CCOC1)S(=O)(=O)c1ccc(N)cc1 | inactive

System: CP191
Experiment: as above
Details: P. falciparum in erythrocytes, SYBR Green DNA, 72 h; series mostly up to 28.7 µM
Method in brief: as §1

SMILES | Potency
O=C(O)c1cc(O)c2c(c1)[C@H]([C@H]1c3cc(C(=O)O)cc(O)c3C(=O)c3c(O[C@@H]4OC(CO)C(O)C(O)C4O)cccc31)c1cccc(O[C@@H]3OC(CO)C(O)C(O)C3O)c1C2=O (stereo partly drawn) | inactive
CC(C)CN(C[C@@H](OP(=O)(O)O)[C@H](Cc1ccccc1)NC(=O)O[C@@H]1CCOC1)S(=O)(=O)c1ccc(N)cc1 | inactive
CCC(C)n1ncn(-c2ccc(N3CCN(c4ccc(OCC5COC(Cn6cncn6)(c6ccc(Cl)cc6Cl)O5)cc4)CC3)cc2)c1=O (stereo not drawn) | inactive
CC(C)CN(C[C@@H](O)[C@H](Cc1ccccc1)NC(=O)O[C@H]1CCOC1)S(=O)(=O)c1ccc(N)cc1 | inactive
